# Laboratory results reported in ChEMBL document CHEMBL3988442, “University of Dundee, Small-Polar-MMV Screening Library” (2021).
# Molecular target: AMP-activated protein kinase, AMPK (Homo sapiens) (UniProt P54646+O43741+P54619+Q9UGJ0+Q9Y478+Q13131+Q9UGI9)
# Experiment: AMP-dependent Kinase enzyme assay. An in vitro enzyme assay that detects ADP turnover that is directly proportional to AMPK activity. This uses naive AMPK that is activated during the assay with MK-8722
# Assay type: functional
# Parameters: scale not given: direction of the effect not stated beside the values
# Conditions: 30 µM
row,SMILES,Percent Effect [%]
1,CN1CCC(NC(=O)c2cc(Cl)cc(Br)c2O)C1=O (stereo not given),12.7
2,CCNC(=O)C1CCN(Cc2ccccc2OCC(F)(F)F)CC1,-3.27
3,CN1CCCC(CCC(=O)NCCc2nnc(N)s2)C1 (stereo not given),-1.67
4,COc1ccc(Cl)cc1C(=O)N1C[C@@H](NC(=O)N(C)C)[C@H](C(C)C)C1,2.28
5,O=C1CN(Cc2cn(CC3CCN(C4CCSCC4)CC3)nn2)CCN1,-3.51
6,CCC(C)Oc1ccc(CNCCc2c[nH]cn2)cc1Cl (stereo not given),-17.6
7,CS(=O)(=O)NC(=O)c1ccn(-c2cccc(Br)c2)n1,2.69
8,O=C(NCC1CCOC1)c1cc(-c2ccc(Cl)cc2)n[nH]1 (stereo not given),1
9,O=C(c1ccc(=O)[nH]c1)N1CCC(Oc2cccc(C(F)(F)F)c2)CC1,-3.39
10,COC(=O)c1ccc(N(C(=O)c2cccnc2C)C(C)C)c(C)c1,-5.67
11,COc1ncccc1C(=O)NCCn1nc(C)ccc1=O,-4.66
12,CCN1CCC(NC(=O)N(C)Cc2csc3ccccc23)CC1,-1.48
13,Cc1cc(C)n(CCN2CCC(N(C)Cc3nnc(C)n3C)C2)n1 (stereo not given),3.54
14,Cc1nonc1CN1CC[C@@](O)(C2CCC2)[C@H](C)C1,-1.54
15,C=C(C)Cn1nc(C)c(CN2CCN(C3CCCCC3)C(=O)C2)c1C,10.7
16,CCN(CC)C(=O)CS(=O)(=O)c1cc(OC)c(OC)cc1C,3.6
17,Cc1n[nH]c(C)c1CCc1n[nH]c(=O)n1Cc1cccs1,-7.17
18,CC(C)c1ccc(/C=C/CC(=O)NC2CCN(C(N)=O)C2)cc1 (stereo not given),1.32
19,Cn1c(CN2CC[C@](C)(O)C(C)(C)C2)cc2ccccc21,12.4
20,Cc1cc(Cl)c(C)c(S(=O)(=O)N2CCN(Cc3ccncc3)CC2)c1Cl,-2.88

row,SMILES,Percent Effect [%]
1,Cc1nsc(C(=O)NCCc2ccccc2)n1,3.51
2,Cc1nc(CNC(=O)c2cc(COc3ccccc3F)[nH]n2)n[nH]1,5.27
3,CC(=O)NC1CCCN(c2nc3ccccc3cc2CO)C1 (stereo not given),3.71
4,Cc1cccc(CN2CCCC2c2cccc(Nc3nccs3)n2)c1 (stereo not given),6.23
5,CC1(C(N)=O)CN(S(=O)(=O)c2cccc(F)c2)CCO1 (stereo not given),3.77
6,O=C(NCCNCc1cccc2c1OCCCO2)C1CCCC1,-0.551
7,COc1ccc(-c2cc3nc(CCNC(=O)C4CC4)nn3cn2)cc1,-2.76
8,O=C(NCc1nccs1)N1CCOC(c2ccccc2Cl)C1 (stereo not given),4.45
9,O=C(CCN1CCOCC1)Nc1cccc(CNCc2ccsc2)c1,-5.46
10,CS(=O)(=O)N1CC[C@]2(O)CCN(c3cc(C#N)ccn3)C[C@@H]2C1,-6.37
11,Cc1cnn(CCCNC(=O)NCCC(=O)Nc2ccccc2)c1,11.1
12,O=C(NCC(F)(F)F)c1ccc(-n2cccn2)nn1,0.877
13,Cc1cnn(CCNCC(=O)N2CCN(c3ccccc3)CC2)c1,-5.8
14,Cc1ccc(CNC(CCO)C2CCCCC2)nc1 (stereo not given),2.17
15,COc1ccc(CCC(C)Nc2cccc(SC)c2)cc1 (stereo not given),-6.2
16,Cn1ccc(C(=O)N2CCCCC2c2cc(CCO)[nH]n2)n1 (stereo not given),30.2
17,COCC(=O)N1CCC(c2c(C(=O)N(C)C)sc3ncccc23)C1 (stereo not given),1.82
18,CN(Cc1nc2ccccc2[nH]1)C(=O)CN(C)c1ccc(Cl)cn1,-0.551
19,CCc1nc(C)c(CN2CCOC(CCCC(C)C)C2)[nH]1 (stereo not given),-6.7
20,CCc1cc(CN2CCCCC2c2ccc(F)cc2)on1 (stereo not given),2.23
